# Source: PubChem BioAssay (NCATS)
# Inconclusive results are not listed. Values without a mark were called inactive. Activity calls are given as the source filed them. Calls follow the shape of the dose curve; as a rule, active = well fitted cell-killing curve with a large enough effect; inconclusive = small, poorly fitted or top-dose-only effect; inactive = no such curve, though single readings can be large or run the other way.
# Experiment: qHTS of pediatric cancer cell lines to identify multiple opportunities for drug repurposing: Primary screen for SK-N-SH cells (AID 1347098); also: nearly all actives have a fitted effect of over 65% in size
# Conditions: SK-N-SH viability, CellTiter-Glo luminescence, 48 h; series mostly up to 57 µM; activity change, negative = cytotoxic: at the top concentration
# Description: Drug repurposing or repositioning has been offered as a strategy for drug development in oncology programs. This approach has special potential for childhood cancers and other rare or orphan diseases, where the expected return on new drug development has been a disincentive to pharmaceuticals.
# In this project we exploit the poly-pharmacology of drugs to discover new indications via phenotypic screening of a panel of 19 well-characterized cell lines derived from solid tumors seen in children and adolescents. The goal is to identify approved drugs with previously unrecognized anticancer properties that has the potential to reveal new mechanisms and biological processes involved in carcinogenesis or drug resistance. We employed a titration-based paradigm (quantitative high-throughput screening or qHTS), where all compounds were tested at multiple concentrations for their effect on cell viability. Concentration-response curves (CRCs) were derived directly from the primary screen, and both potency and efficacy values were used to identify compounds with robust bioactivity profiles. We screened the NIH Chemical Genomics Center (NCGC) Pharmaceutical Collection (NPC) and Mechanism Interrogation Plate (MIPE) small molecule collections of approved and investigational compounds against these cell lines; and measured metabolically active cells after 48 hours of compound treatment as a proxy for cell viability.
# Assay Submitter: Nathalia J. Martinez, National Center for Advancing Translational Sciences, National Institutes of Health, Rockville, MD, USA; email: natalia.martinez@nih.gov
# [1] Shen, M et al. Quantitative high-throughput phenotypic screening of pediatric cancer cell lines identifies multiple opportunities for drug repurposing. Oncotarget 2017 Dec 19;9(4):4758-4772. PMID 29435139.
# The cells were obtained from University of North Carolina (UNC), Pediatric Preclinical Testing Program (PPT), and Coriell Institute (CI).
# qHTS cell viability assay:
# Cells were assayed in growth media at a density of 500-1,000 cells/well. Five microliters of cells were dispensed into 1,536-well, white, solid-bottom, TC-treated plates (Greiner Bio One) using a multidrop dispenser and incubated at 37 degrees C, 5% CO2, under a humidified atmosphere for 5 hours. Twenty-three nanoliters of compounds and controls (neutral control DMSO or positive control bortezomib at final concentration of 2.3 µM) were subsequently transferred by Kalypsys pintool. For primary screens, the MIPE collection was tested at 11-point dilutions (final concentrations range from 0.78 nM to 46 µM) and the NPC collection at 8-point dilutions (final concentrations range from 0.59 nM to 46 µM). Compounds tested in follow-up screens were assayed at 11-point dilutions. Cells were incubated for 48 hours, followed by addition of 3 µL of CellTiter-Glo (Promega). After a 15 min incubation at room temperature, samples were analyzed for luminescence intensity using a ViewLux High-throughput CCD imager equipped with clear filters.
# % is scaled to controls: 0 for no effect and ±100 for the full control effect; potency is read from the fitted curve at half-maximal effect.
Structure (SMILES),Potency,"activity change, negative = cytotoxic"
CC(C)(O)C=CC(=O)[C@](C)(O)[C@H]1[C@H](O)C[C@]2(C)[C@@H]3CC=C4[C@@H](C=C(O)C(=O)C4(C)C)[C@]3(C)C(=O)C[C@@]12C,0.152 µM (active),–
c1ccc2c(CN3CCNCC3)cccc2c1,–,1.86%
O=c1cccc2n1CC1CNC[C@H]2C1,24.1 µM (active),–
CCCCCC[C@H]1C(=O)O[C@H](C)[C@H](NC(=O)c2cccc(NC=O)c2O)C(=O)O[C@@H](C)[C@@H]1OC(=O)CC(C)C,–,-2.69%
COC(=O)[C@@H](N)CCCN=C(N)N[N+](=O)[O-],6.07 µM (active),–
O=[N+]([O-])c1c(Cl)c(Cl)cc(Cl)c1Cl,–,9.21% [at 115 µM]
CC(=Cc1csc(C)n1)[C@@H]1C[C@H]2O[C@]2(C)CCC[C@H](C)[C@@H](O)[C@@H](C)C(=O)C(C)(C)[C@@H](O)CC(=O)O1,–,-24.8%
O=S(=O)(F)Cc1ccccc1,–,-1.73%
O=[N+]([O-])c1cc([N+](=O)[O-])c2ccccc2c1,–,24.7% [at 115 µM]
NC1=NC(=O)N2CC12 (stereo not given),–,9.75%
C=C[C@@H]1CN2CCC1C[C@@H]2[C@@H](O)c1ccnc2ccccc12 (stereo not given in full),30.4 µM (active),–
CCOP(=O)(NC(C)C)Oc1ccc(SC)c(C)c1 (stereo not given),–,-26.8% [at 115 µM]
NC1CC1c1ccccc1 (stereo not given),–,27.4%
CC(=O)[O][Hg][c]1ccccc1,0.97 µM (active),–
CC[C@@]1(O)C(=O)OCc2c1cc1n(c2=O)Cc2cc3ccccc3nc2-1,0.121 µM (active),–
CC[C@H]1C=CC=CC[C@@H](C)[C@H](O)[C@@](C)(O)C(=O)[C@@H](C)[C@H](O)[C@@H](C)C(=O)[C@@H](C)[C@H](O)[C@@H](C)C=CC(=O)O[C@@H]2[C@@H](C)[C@H](CC1)O[C@]1(CC[C@H](C)[C@H](C[C@@H](C)O)O1)[C@H]2C,–,3.85%
Cc1c(C(=O)Nc2cccc(C(F)(F)F)c2)cc(-c2ccccc2)n1CCCN1CCOCC1,24.1 µM (active),–
O=C(O)C(Cl)Cl,–,5.57%
CCCC[N+]1(C)[C@H]2CC(OC(=O)[C@H](CO)c3ccccc3)C[C@H]1[C@H]1O[C@H]12 (stereo not given in full),–,3.46%
CCCCCCCCCC(CC)c1ccc(S(=O)(=O)O)cc1 (stereo not given),–,-19.2% [at 115 µM]

Structure (SMILES),Potency,"activity change, negative = cytotoxic"
CC(=Cc1csc(C)n1)[C@@H]1C[C@H]2O[C@@H]2CCC[C@H](C)[C@@H](O)[C@@H](C)C(=O)C(C)(C)[C@@H](O)CC(=O)O1,–,-15.4%
COC(=O)c1cncn1C(C)c1ccccc1 (stereo not given),–,-19.4%
O=C(O)COc1ccccc1,–,1.47%
CCN(CC)C(=O)c1ccc(C2=CC3(CCNCC3)Oc3cccc(O)c32)cc1,–,4.2%
CC1=C(C(=O)O)N2C(=O)[C@@H](N)[C@H]2SC1,–,-10.3% [at 20 µM]
CC=C(C)C(=O)O[C@H]1C(C)=C2[C@@H]3OC(=O)[C@@](C)(O)[C@@]3(O)[C@@H](OC(=O)CCC)C[C@](C)(OC(C)=O)[C@@H]2[C@@H]1OC(=O)CCCCCCC,0.136 µM (active),–
C[C@@H]1CC[C@@]2(OC1)O[C@H]1C[C@H]3[C@@H]4CC=C5C[C@@H](O[C@@H]6O[C@H](CO)[C@@H](O[C@@H]7O[C@@H](C)[C@H](O)[C@@H](O)[C@@H]7O)[C@H](O)[C@@H]6O[C@@H]6O[C@@H](C)[C@H](O)[C@@H](O)[C@@H]6O)CC[C@]5(C)[C@@H]4CC[C@]3(C)[C@@H]1[C@H]2C,12.1 µM (active),–
C[C@H]1CCCC=CC2C[C@H](O)C[C@@H]2[C@H](O)C=CC(=O)O1 (stereo not given in full),0.001 µM (active),–
CC(C)NCC(O)c1ccc([N+](=O)[O-])cc1 (stereo not given),–,-3.08%
Fc1cc(Br)ccc1CBr,–,-13.1%
CC(C)[C@H]1C(=O)N[C@H](CO)Cc2c[nH]c3cccc(c23)N1C,–,37.8%
C[C@@H]1[C@H](O)[C@@H](C)C=CC=CCCC=CC=CC=CC=C[C@H](O[C@H]2O[C@@H](C)[C@H](O)[C@@H](N)[C@@H]2O)CC2O[C@](O)(C[C@@H](O)[C@H](O)CC[C@@H](O)C[C@@H](O)C[C@@H](O)CC(=O)O[C@H]1C)C[C@H](O)[C@H]2C(=O)O,–,6.91%
CCCCOC(=O)c1ccccc1C(=O)OCc1ccccc1,–,-15.7% [at 115 µM]
Clc1ccccc1C(c1ccccc1)(c1ccccc1)n1cccn1,–,3.77%
O=C(Oc1ccc([N+](=O)[O-])cc1)N1CCC(C(O)(c2ccc3c(c2)OCO3)c2ccc3c(c2)OCO3)CC1,–,-13.7%
C=CCC1=C(C)C(OC(=O)C2C(C=C(C)C)C2(C)C)CC1=O (stereo not given),–,-19.3% [at 115 µM]
C[C@@H]1O[C@@H](O[C@@H]2C=C3CC[C@@H]4[C@@H](CC[C@]5(C)[C@H](c6ccc(=O)oc6)CC[C@@]45O)[C@@]3(C)CC2)[C@H](O)[C@H](O)[C@H]1O,0.0961 µM (active),–
CC1=C(O)C(=O)C=C2C1=CC=C1[C@@]2(C)CC[C@@]2(C)[C@@H]3C[C@](C)(C(=O)O)CC[C@]3(C)CC[C@]12C,3.04 µM (active),–
C1CCC(NC2CCCCC2)CC1,–,-2.21%
CCN1CCN(C(=O)Cc2ccc(Nc3ncc(F)c(Nc4ccc(C(=O)Nc5ccccc5Cl)cc4)n3)cc2)CC1,21.5 µM (active),–
